# Laboratory results reported in PubChem BioAssay (NCI).
# Compounds without any hit were thinned out: in the full panel of roughly 79,000, 15% have a hit. Activity calls are given as the source filed them. Cut-off read from the data, not from the text of the source: active = growth inhibition above about 70%; inactive = the rest.
# Assay: NCI Yeast Anticancer Drug Screen. Data for the cln2 rad14 strain (AID 165);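 note: 0% = growth equal to vehicle treated cultures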
# Conditions: S. cerevisiae cln2 rad14 strain, at 50.0 µM, stronger effect = higher value
# How it was run: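 Growth of compound-exposed yeast (cln2 rad14 genotype) measured and expressed as inhibition relative to vehicle.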
row,Compound,growth inhibition
1,O=C(COC(=O)c1cccc([N+](=O)[O-])c1)c1ccc(Br)cc1,-16.2% (inactive)
2,Cc1ccc(NS(=O)(=O)c2ccc(F)cc2)c(C)c1,-14.2% (inactive)
3,CCOC(=O)N(C)C,11.1% (inactive)
4,CCCCN1C(=O)CC2[C@@H]3CCc4cc(OC)ccc4C3CC[C@]2(C)C1=O (stereo partly drawn),26.6% (inactive)
5,COc1cc2cc(-c3ccc(Cl)c(Cl)c3)[n+](C)cc2cc1OC,21.6% (inactive)
6,Fc1ccc(-c2ccc(F)cc2)cc1,-44.9% (inactive)
7,CC(=O)Nc1ccc(S(=O)(=O)N/N=C/c2ccc3c(c2)OCO3)cc1,2.15% (inactive)
8,Cc1ccc(/C=C2\N=C(N3CCCC(CO)C3)NC2=O)cc1 (stereo not drawn),-1.15% (inactive)
9,O=[N+]([O-])c1ncc(N(CCO)CCO)s1,3.65% (inactive)
10,Cc1ccc(C)c(NC(=O)C(=O)C2C(=O)C3=C(CC2(C)C)Nc2ccccc2S3)c1 (stereo not drawn),-21.5% (inactive)
11,N[C@@H]1CCCC[C@H]1O,-24.9% (inactive)
12,CN(C)NC(=O)/C=C\C(=O)O,-6.9% (inactive)
13,CC(C)(N)CNc1ccccc1,-11.1% (inactive)
14,CN1c2ccccc2C(=O)NC12CCN(Cc1ccccc1)CC2,0.75% (inactive)
15,CC1CCN(C(=S)[S-])CC1.CC1CCN(C(=S)[S-])CC1.[Zn],34.2% (inactive)
16,CN(C)Cc1onc(-c2c(Cl)cccc2Cl)c1C(=O)O,6.05% (inactive)
17,CC(=O)OC1=C(OC(C)=O)N(S(=O)(=O)c2ccc(C)cc2)CCc2ccccc21,26.5% (inactive)
18,O=C(Sc1ccccc1)C1OC1c1ccccc1 (stereo not drawn),60.8% (inactive)
